# Measured values as given in PubChem BioAssay (Tox21).
# “And” between values parts separate entries of the source, which are not always exact repeats. Equal entries are not always repeated. Records with an inconclusive call do not appear. Entries that show only a call come without a potency. The source made the active and inactive calls. Unless noted, calls follow the shape of the full dose curve.
# Columns and labels:
# [1] = Nuclear factor erythroid 2-related factor 2/antioxidant responsive element (Nrf2/ARE) small molecule agonists: luciferase reporter gene qHTS assay in human keratinocytes (AID 1919969); also: nearly all actives have a fitted effect of over 35% in size; also: potency is read from the fitted curve at half-maximal effect
# [2] = biological target: Gonadotropin-releasing hormone receptor (Homo sapiens) (UniProt P30968); assay: Human gonadotropin-releasing hormone receptor (GnRHR) small molecule agonists, calcium flux assay in GnRHR-HEK293 cells (AID 1920063); also: nearly all actives have a fitted effect of over 35% in size
# Method in brief: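 GnRHR-HEK293, 1500 cells/well, 18 h 37 C/5% CO2; Ca dye 1 h 37 C; cpd pinned (DMSO), agonist mode; kinetic FL 480/540, 3 min, 1 s reads; 15 conc, n=3.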
# [3] = biological target: KiSS-1 receptor (Homo sapiens) (UniProt Q969F8); assay: Human kisspeptin (KISS1R) small molecule agonists, calcium flux assay in KISS1R-HEK293 cells (AID 1920064; active = well fitted activation curve with a large enough effect in the repeat runs)
# Method in brief: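 Stable human KISS1R HEK293 line; 18 h plating, 37 C/5% CO2; calcium dye 1 h 37 C; compound pin transfer; kinetic fluorescence Ex/Em 480/540, 3 min.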
# [4] = G protein-coupled receptor (GPCR) small molecule agonists, calcium flux assay: HEK293 wild type cell line counter screen (AID 1920065)
# Method in brief: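 Kinetic fluorescence at Ex/Em 480/540, recorded every second over 3 min, served as the read-out after compound addition. Each compound was tested at 15 concentrations in triplicate on cells pre-loaded with calcium dye for 1 h.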
# [5] = p53 small molecule agonists, cell-based qHTS assay with human liver microsomes (AID 1963577)
# Method in brief: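 p53RE-bla reporter cells were pre-incubated 5 h at 37 C, then treated with compounds plus human liver microsomes (0.5 mg/mL final) and NADPH (0.5 mg/mL final) for 16 h at 37 C. Beta-lactamase activity was read by LiveBLAzer fluorescence after 2 h at room temperature.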
# [6] = p53 small molecule agonists, cell-based qHTS assay with human liver microsomes: qHTS cell viability counter screen (AID 1963579); also: nearly all actives have a fitted effect of over 45% in size
# Method in brief: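 p53RE-bla cells (4,000/well) were pre-incubated 5 h at 37 C, then given compounds in DMSO plus human liver microsomes (0.5 mg/mL final) and NADPH (0.5 mg/mL final) for 16 h at 37 C. Viability was read by CellTiter-Glo luminescence.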
# [7] = p53 small molecule agonists, cell-based qHTS assay with rat liver microsomes: qHTS cell viability counter screen (AID 1963580); also: nearly all actives have a fitted effect of over 45% in size
# Method in brief: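 In HCT-116 cells carrying a p53 response element-bla reporter, compounds were metabolically activated in situ by rat liver microsomes with NADPH over 16 h. Cell ATP content then served as the cytotoxicity measure.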
# [8] = p53 small molecule agonists, cell-based qHTS assay: qHTS cell viability counter screen (AID 1963581); also: nearly all actives have a fitted effect of over 45% in size
# Method in brief: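 HCT-116 p53RE-bla cells, 4,000/well, plated 5 h before compound pin transfer; 16 h at 37 C; bla substrate 2 h RT; then CellTiter-Glo, 30 min RT, luminescence.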
# [9] = biological target: 5-hydroxytryptamine receptor 2A (Homo sapiens) (UniProt P28223); assay: 5-hydroxytryptamine receptor 2A (HTR2A) small molecule antagonists, cell-based qHTS assay (AID 1963586); also: nearly all actives have a fitted effect of over 45% in size; also: potency is read from the fitted curve at half-maximal effect
# Method in brief: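 Antagonist-mode intracellular calcium assay: DOI (4 nM) added after 5 min compound pre-incubation at room temperature to dye-loaded HTR2A-CHO cells. Fluorescence followed for 3 min, sampled every second.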
# [10] = biological target: 5-hydroxytryptamine receptor 2A (Homo sapiens) (UniProt P28223); assay: 5-hydroxytryptamine receptor 2A (HTR2A) small molecule agonists, cell-based qHTS assay (AID 1963587); also: nearly all actives have a fitted effect of over 30% in size; also: potency is read from the fitted curve at half-maximal effect
# Method in brief: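 HTR2A-CHO cells, plated 18 h at 37 C/5% CO2, dye-loaded 1 h at 37 C; compounds in DMSO added by pin tool (agonist mode). Intracellular calcium flux read as kinetic fluorescence on FDSS over 2 min at 1 s intervals.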
# [11] = biological target: Muscarinic acetylcholine receptor M1 (Homo sapiens) (UniProt P11229); assay: Cholinergic receptor muscarinic 1 (CHRM1) small molecule antagonists, cell-based qHTS assay (AID 1963588); also: nearly all actives have a fitted effect of over 40% in size; also: potency is read from the fitted curve at half-maximal effect
# Method in brief: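 CHRM1-CHO calcium-flux assay, antagonist mode. Cells were seeded 18 h, dye-loaded 1 h at 37 C and given compound for 5 min at RT, then acetylcholine was added at 50nM. FDSS fluorescence was read 3 min; 15 concentrations, three runs.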
# [12] = biological target: Muscarinic acetylcholine receptor M1 (Homo sapiens) (UniProt P11229); assay: Cholinergic receptor muscarinic 1 (CHRM1) small molecule agonists, cell-based qHTS assay (AID 1963589); also: nearly all actives have a fitted effect of over 35% in size
# Method in brief: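 Human M1 in stable CHO line; 18 h plating, 1 h dye load 37 C; cpd added (agonist mode); Ca2+ fluorescence kinetic read, 1 s intervals; 15 conc, 3 runs.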
# [13] = cAMP Responsive Elements (CRE) small molecule agonists, cell-based qHTS assay (AID 1963590)
# Method in brief: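 HEK 293T CRE-bla, 2,000 cells/well, 18 h preincubation 37 C/5% CO2; cpds (DMSO) pinned, 3 h; LiveBLAzer B/G FRET substrate, 2 h RT.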
# [14] = cAMP Responsive Elements (CRE) small molecule antagonists, cell-based qHTS assay (AID 1963591; active = well fitted inhibition curve with a large enough effect in the signal ratio in the repeat runs, not every such curve was filed as active; the % refers to the signal ratio)
# Method in brief: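 Beta-lactamase reporter read by FRET substrate (LiveBLAzer B/G) after 2 h at room temperature. CRE-bla HEK293T cells had received compound plus 0.25 uM (final) NKH477 for 3 h at 37 °C.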
# [15] = biological target: D(2) dopamine receptor (Homo sapiens) (UniProt P14416); assay: Dopamine D2 receptor (DRD2) small molecule agonists, cell-based qHTS assay (AID 1963594); also: nearly all actives have a fitted effect of over 35% in size
# Method in brief: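 HEK293 cells stably expressing DRD2 were cultured 24 h at 37 C, then given Ro20-1724 (0.1 mM final) and compounds for 10 min at room temperature. NKH477 (200nM) was then added for 30 min. cAMP was read by HTRF.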
# [16] = biological target: D(2) dopamine receptor (Homo sapiens) (UniProt P14416); assay: Dopamine D2 receptor (DRD2) small molecule antagonists, cell-based qHTS assay (AID 1963595; active = well fitted inhibition curve with a large enough effect in the signal ratio in the repeat runs, with a control signal flat; the % refers to the signal ratio; also: potency is read from the fitted curve at half-maximal effect)
# Method in brief: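 DRD2-HEK293; 0.1 mM Ro20-1724; cpd 10 min RT; NKH477 200 nM + quinpirole 12 nM, 30 min RT; HTRF cAMP (cAMP-d2/anti-cAMP cryptate), 665/620 nm ratio after 1 h.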
# [17] = biological target: Beta-2 adrenergic receptor (Homo sapiens) (UniProt P07550); assay: Adrenergic beta2 receptor (ADRB2) small molecule agonists, cell-based qHTS assay (AID 1963593);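 also: CHO cells stably overexpressing human ADRB2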
# Method in brief: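 CHO cells stably over-expressing ADRB2 were plated overnight at 37C, then dosed with compounds plus a stimulation mix containing 100uM IBMX and 25uM Ro-20-1724 for 0.5hr at room temperature. cAMP was measured by HTRF competition, 1hr.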
# [18] = p53 small molecule agonists, cell-based qHTS assay with rat liver microsomes (AID 1963578)
# Method in brief: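 p53RE-bla cells were exposed to compounds together with rat liver microsomes (0.5 mg/mL final) and NADPH (0.5 mg/mL final) for 16 h at 37 C, then read by LiveBLAzer beta-lactamase fluorescence after 2 h at room temperature.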
# [19] = p53 small molecule agonists, cell-based qHTS assay (AID 1963582; active = well fitted activation curve with a large enough effect in the signal ratio in the repeat runs, not every such curve was filed as active; the % refers to the signal ratio)
# Method in brief: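 Reporter line: p53RE-bla. Pre-incubation 5 h, 37 C, 5% CO2; compound (DMSO, pin tool) 16 h, 37 C; B/G FRET substrate 2 h RT; fluorescence intensity read.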
# [20] = biological target: Beta-2 adrenergic receptor (Homo sapiens) (UniProt P07550); assay: Adrenergic beta2 receptor (ADRB2) small molecule antagonists, cell-based qHTS assay (AID 1963592); also: series mostly up to about 92 µM; nearly all actives have a fitted effect of over 50% in size
# Method in brief: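 Cells (CHO, stable ADRB2 overexpression) incubated 18-20hr at 37C; compounds added from DMSO; agonist mix (1nM isoproterenol, 100uM IBMX, 25uM Ro-20-1724) added; 0.5hr RT; d2-cAMP and anti-cAMP-cryptate added; 1hr RT; 665/615 nm read.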
# KiSS-1 receptor (Homo sapiens), sequence (Q969F8 whole entry, looked up): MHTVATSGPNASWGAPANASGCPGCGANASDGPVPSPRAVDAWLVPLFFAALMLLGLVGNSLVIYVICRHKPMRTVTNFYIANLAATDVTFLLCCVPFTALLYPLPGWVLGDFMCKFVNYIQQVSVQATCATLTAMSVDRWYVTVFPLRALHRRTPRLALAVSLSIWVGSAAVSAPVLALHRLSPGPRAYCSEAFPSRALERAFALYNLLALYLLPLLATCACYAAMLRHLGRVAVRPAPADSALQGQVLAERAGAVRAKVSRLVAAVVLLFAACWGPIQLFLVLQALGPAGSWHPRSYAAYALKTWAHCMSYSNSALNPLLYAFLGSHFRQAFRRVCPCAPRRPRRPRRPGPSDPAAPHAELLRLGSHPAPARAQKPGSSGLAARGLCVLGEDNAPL
# 5-hydroxytryptamine receptor 2A (Homo sapiens), sequence (P28223 whole entry, looked up): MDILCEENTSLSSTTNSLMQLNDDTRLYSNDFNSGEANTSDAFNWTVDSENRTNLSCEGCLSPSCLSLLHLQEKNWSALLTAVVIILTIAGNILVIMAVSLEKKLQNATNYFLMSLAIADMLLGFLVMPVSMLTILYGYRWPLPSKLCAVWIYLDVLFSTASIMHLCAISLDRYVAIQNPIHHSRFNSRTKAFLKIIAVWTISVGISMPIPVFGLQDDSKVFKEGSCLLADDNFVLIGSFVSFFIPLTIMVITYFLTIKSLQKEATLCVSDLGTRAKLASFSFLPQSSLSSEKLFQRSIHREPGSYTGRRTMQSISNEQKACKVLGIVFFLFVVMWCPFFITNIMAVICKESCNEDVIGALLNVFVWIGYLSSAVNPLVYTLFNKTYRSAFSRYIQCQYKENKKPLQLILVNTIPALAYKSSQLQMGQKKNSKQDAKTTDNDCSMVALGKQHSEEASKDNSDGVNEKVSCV
# Muscarinic acetylcholine receptor M1 (Homo sapiens), sequence (P11229 whole entry, looked up): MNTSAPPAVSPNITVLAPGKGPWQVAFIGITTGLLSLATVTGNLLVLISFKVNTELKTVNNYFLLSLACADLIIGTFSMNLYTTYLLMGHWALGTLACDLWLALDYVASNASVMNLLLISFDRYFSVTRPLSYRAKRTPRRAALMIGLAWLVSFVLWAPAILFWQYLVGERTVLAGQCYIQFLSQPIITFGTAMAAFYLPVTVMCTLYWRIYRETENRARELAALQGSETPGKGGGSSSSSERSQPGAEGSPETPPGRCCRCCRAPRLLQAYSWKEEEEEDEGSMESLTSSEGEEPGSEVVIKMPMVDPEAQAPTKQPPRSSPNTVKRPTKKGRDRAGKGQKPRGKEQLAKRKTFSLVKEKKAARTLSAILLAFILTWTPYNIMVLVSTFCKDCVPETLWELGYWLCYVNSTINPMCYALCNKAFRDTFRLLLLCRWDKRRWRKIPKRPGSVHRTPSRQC
# Gonadotropin-releasing hormone receptor (Homo sapiens), sequence (P30968 whole entry, looked up): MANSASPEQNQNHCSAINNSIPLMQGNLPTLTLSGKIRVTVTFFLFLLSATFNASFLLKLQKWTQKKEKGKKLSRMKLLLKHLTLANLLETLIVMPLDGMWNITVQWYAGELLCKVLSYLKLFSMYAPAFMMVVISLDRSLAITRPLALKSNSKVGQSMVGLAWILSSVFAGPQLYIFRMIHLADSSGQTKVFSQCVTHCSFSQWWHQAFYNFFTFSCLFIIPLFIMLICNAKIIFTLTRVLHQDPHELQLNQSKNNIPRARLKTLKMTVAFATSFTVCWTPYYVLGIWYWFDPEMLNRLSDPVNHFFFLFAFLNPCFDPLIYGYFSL
# D(2) dopamine receptor (Homo sapiens), sequence (P14416 whole entry, looked up): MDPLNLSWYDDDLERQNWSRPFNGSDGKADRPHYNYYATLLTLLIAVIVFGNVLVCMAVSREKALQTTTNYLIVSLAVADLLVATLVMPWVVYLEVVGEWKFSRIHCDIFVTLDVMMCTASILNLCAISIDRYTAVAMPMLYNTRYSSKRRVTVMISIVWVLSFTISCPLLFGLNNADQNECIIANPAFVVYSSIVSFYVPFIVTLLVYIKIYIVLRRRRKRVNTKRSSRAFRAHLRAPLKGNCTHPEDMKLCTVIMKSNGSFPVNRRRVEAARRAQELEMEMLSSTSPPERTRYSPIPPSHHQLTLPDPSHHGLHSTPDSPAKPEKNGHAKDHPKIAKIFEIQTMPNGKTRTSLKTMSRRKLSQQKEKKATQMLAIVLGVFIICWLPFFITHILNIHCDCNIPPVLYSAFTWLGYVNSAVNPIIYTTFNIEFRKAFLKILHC
# Beta-2 adrenergic receptor (Homo sapiens), sequence (P07550 whole entry, looked up): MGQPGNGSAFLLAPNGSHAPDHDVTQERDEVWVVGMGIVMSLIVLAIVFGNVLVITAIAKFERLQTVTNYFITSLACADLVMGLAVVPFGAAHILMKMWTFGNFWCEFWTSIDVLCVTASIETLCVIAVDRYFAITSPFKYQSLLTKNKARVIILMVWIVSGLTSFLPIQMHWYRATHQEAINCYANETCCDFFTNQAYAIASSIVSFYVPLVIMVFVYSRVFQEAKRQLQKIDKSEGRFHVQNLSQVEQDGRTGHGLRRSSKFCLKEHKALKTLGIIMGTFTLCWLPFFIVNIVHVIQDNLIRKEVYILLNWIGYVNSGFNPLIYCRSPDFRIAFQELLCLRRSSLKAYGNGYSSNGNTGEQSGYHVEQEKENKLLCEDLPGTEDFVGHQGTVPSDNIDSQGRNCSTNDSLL
SMILES,Potency [1],Potency [2],Potency [3],Potency [4],Potency [5],Potency [6],Potency [7],Potency [8],Potency [9],Potency [10],Potency [11],Potency [12],Potency [13],Potency [14],Potency [15],Potency [16],Potency [17],Potency [18],Potency [19],Potency [20]
CN(C)C(=O)Nc1cccc(OC(=O)NC(C)(C)C)c1,inactive,inactive,inactive,inactive,inactive,inactive,inactive,inactive,inactive,inactive,inactive,inactive,inactive,inactive,inactive,inactive,–,–,–,–
CCOP(=S)(OCC)SCSCC,inactive,inactive,inactive,inactive,–,inactive,inactive,inactive,inactive,inactive,inactive,inactive,inactive,inactive,inactive,inactive,inactive,–,–,–
CN(C)C(=O)Oc1cc(OC(=O)N(C)C)cc(C(O)CNC(C)(C)C)c1 (configuration not stated),inactive,inactive,inactive,inactive,–,inactive,inactive,inactive,–,–,–,–,inactive,inactive,–,inactive,inactive,inactive,inactive,inactive
NCCCNCCCN,–,inactive,inactive,inactive,inactive,inactive,inactive,inactive,inactive,inactive,38.1 µM (active),inactive,inactive,inactive,inactive,inactive,inactive,inactive,–,–
CC(C)c1c(CN(C)C(C)Cc2ccccc2)n(C)n(-c2ccccc2)c1=O (configuration not stated),–,inactive,inactive,inactive,inactive,inactive,–,inactive,–,inactive,–,inactive,–,–,inactive,inactive,inactive,inactive,inactive,inactive
O=S(=O)(c1ccc(Cl)cc1)c1ccc(Cl)cc1,inactive,–,inactive,inactive,–,inactive,–,–,10.7 µM (active),–,–,inactive,inactive,–,inactive,–,–,inactive,–,inactive
ClC1=C(Cl)[C@]2(Cl)[C@@H]3[C@H]4C[C@H]([C@@H]5O[C@H]45)[C@@H]3[C@@]1(Cl)C2(Cl)Cl,–,inactive,inactive,inactive,inactive,inactive,inactive,inactive,–,–,–,–,–,–,inactive,inactive,–,inactive,inactive,–
CCC(=O)c1ccc(Cl)cc1,–,inactive,inactive,inactive,–,inactive,inactive,inactive,inactive,inactive,inactive,inactive,inactive,inactive,inactive,inactive,–,–,–,inactive
CCOC(=O)[C@]1(c2ccccc2)Oc2ccccc2[C@@H]1N,–,inactive,inactive,inactive,–,inactive,inactive,inactive,inactive,inactive,8.4 µM (active),inactive,–,–,inactive,–,–,–,–,inactive
[O]=[Cd],–,inactive,inactive,inactive,inactive,inactive,inactive,inactive,–,–,inactive,inactive,inactive,inactive,inactive,inactive,–,inactive,inactive,inactive
Cc1cc(C)c(C(=O)P(=O)(c2ccccc2)c2ccccc2)c(C)c1,–,inactive,inactive,inactive,–,–,inactive,–,10.6 µM (active),24.5 µM (active),inactive,inactive,–,–,inactive,inactive,–,inactive,–,inactive
CC(=O)c1cc2c(cc1C)C(C)(C)C(C)CC2(C)C (configuration not stated),–,inactive,inactive,inactive,inactive,inactive,inactive,inactive,inactive,inactive,inactive,inactive,–,inactive,inactive,inactive,–,inactive,–,inactive
CC(c1ccc(O)cc1)(c1ccc(O)cc1)c1ccc(O)cc1,–,inactive,inactive,inactive,–,inactive,–,–,23.7 µM (active),–,inactive,inactive,–,–,inactive,–,inactive,inactive,–,inactive
OC(Cc1ccccc1Cl)(Cn1[nH]cnc1=S)C1(Cl)CC1 (configuration not stated),10.9 µM (active),–,inactive,inactive,–,inactive,–,–,–,38.9 µM (active),inactive,inactive,inactive,inactive,inactive,inactive,–,inactive,–,inactive
CC(C)[N+](=O)[O-],inactive,inactive,–,–,inactive,inactive,inactive,inactive,–,inactive,inactive,inactive,inactive,inactive,inactive,inactive,inactive,–,–,inactive
CCCCNC(=O)OCC#CI,24.2 µM (active) and 24.3 µM (active),–,inactive,inactive,inactive,inactive,inactive,inactive,inactive,–,inactive,–,–,–,inactive,68.6 µM (active),inactive,inactive,–,inactive
